Only some compounds are listed: those with a hit (about 0.46% of all), similar ones and a draw of the others.
ERAP1 inh: human ERAP1 aminopeptidase inhibitors, primary screen, biochemical, single point, plate reader. inhibition, % at 10.7 µM. Endoplasmic reticulum aminopeptidase 1 (Homo sapiens), Q9NZ08. 340,000 compounds, 0.15% hits. recombinant ERAP1, Leu-AMC fluorescence, 60 min;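 active = mean replicate inhibition of at least 30%, or all replicates individually reaching that 30% level; inactive = mean below 30% and not every replicate reaching it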;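 note: 0% = neutral control wells and 100% = L-leucinethiol positive control wells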
Target sequence (Q9NZ08 whole entry, looked up): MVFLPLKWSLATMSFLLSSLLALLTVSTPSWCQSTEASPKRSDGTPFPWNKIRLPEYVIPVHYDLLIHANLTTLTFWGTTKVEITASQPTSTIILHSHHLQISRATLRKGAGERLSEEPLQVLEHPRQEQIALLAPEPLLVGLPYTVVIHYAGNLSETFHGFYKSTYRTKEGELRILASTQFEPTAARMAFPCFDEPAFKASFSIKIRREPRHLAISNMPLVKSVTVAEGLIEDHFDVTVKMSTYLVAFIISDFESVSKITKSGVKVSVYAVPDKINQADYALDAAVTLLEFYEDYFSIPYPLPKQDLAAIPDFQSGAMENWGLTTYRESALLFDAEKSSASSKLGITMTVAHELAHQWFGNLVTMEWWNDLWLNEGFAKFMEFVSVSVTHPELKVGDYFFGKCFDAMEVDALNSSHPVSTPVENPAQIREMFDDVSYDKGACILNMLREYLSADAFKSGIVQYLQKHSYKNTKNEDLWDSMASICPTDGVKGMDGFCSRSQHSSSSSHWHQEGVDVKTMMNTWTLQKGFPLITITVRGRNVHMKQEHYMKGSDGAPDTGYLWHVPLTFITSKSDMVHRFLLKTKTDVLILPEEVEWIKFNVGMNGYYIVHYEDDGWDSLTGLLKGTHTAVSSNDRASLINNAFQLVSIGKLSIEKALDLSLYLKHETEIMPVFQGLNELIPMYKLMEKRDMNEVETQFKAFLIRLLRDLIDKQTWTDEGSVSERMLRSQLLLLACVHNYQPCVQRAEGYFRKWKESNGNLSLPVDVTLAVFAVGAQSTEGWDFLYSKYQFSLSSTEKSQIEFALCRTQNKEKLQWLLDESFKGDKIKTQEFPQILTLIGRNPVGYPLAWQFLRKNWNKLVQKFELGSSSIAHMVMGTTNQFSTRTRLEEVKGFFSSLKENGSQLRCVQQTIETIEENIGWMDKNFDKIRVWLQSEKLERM
PglD DTNB: C. jejuni PglD acetyltransferase inhibitors, primary screen, biochemical, DTNB colorimetric, single point; 360,000 compounds, 0.098% hits; purified PglD enzyme, DTNB colorimetric CoA detection; UDP-N-acetylbacillosamine N-acetyltransferase PglD (Campylobacter jejuni); inhibition, % at 12.5 µM; in the data active = inhibition above about 16%, passing the limit was not always enough; inconclusive = no clear call, values can overlap the other calls
ERp5 block: inhibitors of ERp5-driven insulin aggregation, primary screen, biochemical, turbidity, absorbance 650 nm, single point; Protein disulfide-isomerase A6 (Homo sapiens), Q15084; AID 651711, 2012; 90 min; inhibition, % at 9.99 µM; 350,000 compounds, 0.05% hits;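 active = mean replicate inhibition above about 25%, with every replicate also reaching it, limit read from the data, passing the limit was not always enough; inconclusive = only one of those two criteria met; inactive = neither criterion met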
PDI inh: inhibitors of human PDI, primary screen, biochemical, turbidity, single point, plate reader | Protein disulfide-isomerase (Homo sapiens), P07237 | PDI insulin aggregation turbidity, A650, 90 min | inhibition, % at 10 µM | 350,000 compounds, 0.052% hits | AID 588391, 2011;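 active = mean inhibition across replicates of 30% or more, whatever share of single replicates reach that level; inconclusive = mean inhibition below 30% while every single replicate reaches 30%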
PGC1a acetyl inh: inhibitors of PGC1a acetylation signal, primary screen, cell-based, U2OS, AlphaScreen, inhibitor mode. inhibition, % at 15.6 µM. 350,000 compounds, 0.17% hits. AlphaScreen anti-acetyl-lysine; with virally co-expressed GCN5 acetyltransferase;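 active = every replicate shows inhibition of at least 40%; inconclusive = mean inhibition at least 40% but some replicate below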;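 note: 0% = neutral control wells and 100% = positive control wells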
CaV13 ICDI inh: Primary screen for inhibitors of IQ motif and Ca2+-dependent inactivation inhibitor domain binding in CACNA1D, Förster resonance energy transfer in living cells, … | inhibition, % at 12.3 µM | 340,000 compounds, 0.098% hits | HEK cells, CFP/YFP FRET ICDI-IQ, plate reader, 10 min; percent FRET-ratio fall versus neutral wells;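 active = mean replicate inhibition of at least 30% and at least 1% of replicates passing that level; inconclusive = only one of the two criteria is met; inactive = neither criterion is met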;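 note: 0% = median of the neutral control wells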
PglD inh SP: PglD acetyltransferase inhibitors, confirmation, biochemical, DTNB absorbance, single point, cherry-picked samples; shares compounds with PglD DTNB; Purified C. jejuni PglD, DTNB absorbance 412 nm; inhibition, % at 20 µM; 320 tested, under 10 active; AID 743156, 2013;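 active = mean inhibition across replicates of at least 20% with every single replicate also at 20% or more; inconclusive = mean inhibition at least 20% but some replicate falls below 20%; inactive = mean inhibition under 20% and not all replicates reach it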;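 note: initial rate of CoA release by acetyl transfer from AcCoA to the UDP-4-amino sugar; 0% = median of neutral control wells and 100% = median of positive control wells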
Starred values were filed as active, the others as inactive.

CCCC(=O)c1cc(F)c(N2CCN(CCC#N)CC2)cc1C was read as PglD DTNB -2, PDI inh -4 and CaV13 ICDI inh -5.
Clc1ccccc1CN1CCN(c2ncccn2)CC1 was read as ERAP1 inh -4, PglD DTNB -2, ERp5 block 2, PDI inh 7, PGC1a acetyl inh -1 and CaV13 ICDI inh -20.
For CCOc1ccccc1N1CC(C(=O)NCCc2ccc(S(N)(=O)=O)cc2)CC1=O (stereo not given) the results were PglD DTNB 2, PDI inh 1, PGC1a acetyl inh 0 and CaV13 ICDI inh -4.
O=C(C[C@@H]1C=C[C@H](NC(=O)Cc2cccnc2)[C@H](CO)O1)Nc1ccc(-c2ccccc2)cc1 was read as ERAP1 inh 0 and ERp5 block -1.
For COc1ccc(CCNC(=O)CSc2cn(Cc3ccccc3)c3ccccc23)cc1OC the results were ERAP1 inh 6, PglD DTNB -3, ERp5 block -5, PGC1a acetyl inh 6 and CaV13 ICDI inh -6.
N#Cc1cnn2cc(-c3ncc(C(F)(F)F)cc3Cl)cnc12 was read as PglD DTNB 47*, PDI inh 14, PGC1a acetyl inh 3, CaV13 ICDI inh -4 and PglD inh SP -2.
Screening CCOc1ccc(NC(=O)NN2C(C)CCCC2C)cc1 (stereo not given) returned ERAP1 inh 3, PglD DTNB 20*, ERp5 block 2, PDI inh 2, PGC1a acetyl inh -4, CaV13 ICDI inh -18 and PglD inh SP 6.
For CCc1ccc(/C=C2\SC(=S)N(CCCC(=O)Nc3cc(C)on3)C2=O)cc1 the results were ERAP1 inh 1, PglD DTNB 21*, ERp5 block 4, PDI inh -8, PGC1a acetyl inh -4, CaV13 ICDI inh -11 and PglD inh SP -2.
`COc1cc(CNCCc2c[nH]c3ccccc23)ccc1OCc1ccc(F)cc1` gave PglD DTNB -2, PDI inh -2 and PGC1a acetyl inh -5.
Nc1n[nH]c(C(F)(F)F)c1-c1ccccc1 was read as ERAP1 inh 5, PglD DTNB -7, ERp5 block 5, PDI inh 18, PGC1a acetyl inh 11 and CaV13 ICDI inh 6.
CC1(C)C(=O)Nc2ccccc2N1C(=O)CSc1nnc2ccccn12 was read as ERAP1 inh -2, PglD DTNB 35*, ERp5 block 3, PDI inh -8, PGC1a acetyl inh 8, CaV13 ICDI inh -5 and PglD inh SP -1.
O=C(O)CC1(CC(=O)Nc2ccc3c(c2)C(=O)OC3)CCCCC1 was read as ERAP1 inh -2, PglD DTNB 21*, ERp5 block -2, PDI inh 0, PGC1a acetyl inh -1, CaV13 ICDI inh -3 and PglD inh SP -3.
Screening COc1ccc(-c2n[nH]c(=S)n2N)c(OC)c1 returned ERAP1 inh 12, PglD DTNB 21*, ERp5 block 6, PDI inh -3, PGC1a acetyl inh 4, CaV13 ICDI inh -2 and PglD inh SP -1.
C[C@@H]1CCCCO[C@H](CN(C)Cc2ccc(C(F)(F)F)cc2)[C@H](C)CN([C@@H](C)CO)C(=O)c2cc(NC(=O)C3CCCCC3)ccc2O1 was read as PglD DTNB -1 and PGC1a acetyl inh 11.
For CCOc1ccc(N2CC(C(=O)NCCc3ccc(S(N)(=O)=O)cc3)CC2=O)cc1 (stereo not given) the results were ERAP1 inh -1, PglD DTNB 31*, ERp5 block 2, PDI inh -6, PGC1a acetyl inh 2, CaV13 ICDI inh -4 and PglD inh SP inconclusive.
For Cc1ccc(S(=O)(=O)N(C)C)cc1NC(=O)CSc1nnnn1-c1ccc(O)cc1 the results were ERAP1 inh -4, PglD DTNB 28*, ERp5 block 1, PDI inh 26, PGC1a acetyl inh 7, CaV13 ICDI inh 1 and PglD inh SP -8.
CS(=O)(=O)N1[C@H](CO)[C@H](c2ccccc2-c2ccccc2F)[C@@H]1C#N was read as ERAP1 inh 1, ERp5 block 2 and PGC1a acetyl inh -2.
For CCC(OC(=O)c1ccco1)C(=O)NCc1ccc(C)cc1 (stereo not given) the results were PglD DTNB 1, PDI inh 0, PGC1a acetyl inh 1 and CaV13 ICDI inh -9.
`CCC(OC(=O)c1ccco1)C(=O)NCc1ccc2c(c1)OCO2` (stereo not given) gave ERAP1 inh -6, PglD DTNB 22*, ERp5 block 0, PDI inh 4, PGC1a acetyl inh -13, CaV13 ICDI inh -7 and PglD inh SP 3.
For COc1ccc(S(=O)(=O)N2CCN(C(=O)C3CC3)CC2)cc1Br the results were ERAP1 inh -1, PglD DTNB 42*, ERp5 block -1, PDI inh 8, CaV13 ICDI inh -3 and PglD inh SP -4.
Screening C[C@@H]1CN([C@@H](C)CO)C(=O)c2cc(-c3ccncc3)cnc2O[C@@H]1CN(C)C(=O)Cc1cccnc1 returned PglD DTNB 1 and PGC1a acetyl inh 13.
`COc1cccc(CN2[C@@H]3CN(C(=O)C4CC4)c4ccccc4[C@@H]3[C@@H]2CO)c1` gave ERAP1 inh 2, PglD DTNB -2, ERp5 block -1 and PGC1a acetyl inh -12.
Nc1c(N2CCCC2)c2ccccc2oc1=O was read as ERAP1 inh 2, PglD DTNB 21*, ERp5 block 0, PDI inh 9, PGC1a acetyl inh 0, CaV13 ICDI inh 3 and PglD inh SP -4.
CCOC(=O)C1=Nc2cccc3c(O)ccc1c23 was read as ERAP1 inh -18, ERp5 block 1 and CaV13 ICDI inh -27.

Screening results from PubChem BioAssay.
